Legend:
Test in all cases: DAPPL (digital affinity profiling via proximity ligation, sequencing); 10 mM Tris-HCl pH 7.5, 50 mM NaCl, 1 mM DTT, 4% glycerol, room temperature, 30 min; GST-TFs on glutathione beads, 16-mer random dsDNA library, 0.1% formaldehyde crosslink after washing; high values mean tight binding
FLI1 = target: T1, FLI1 (Homo sapiens, UniProt Q01543 1-452); conditions: protein: recombinant; tags: N-terminal GST; dsDNA, one strand shown
T1 sequence: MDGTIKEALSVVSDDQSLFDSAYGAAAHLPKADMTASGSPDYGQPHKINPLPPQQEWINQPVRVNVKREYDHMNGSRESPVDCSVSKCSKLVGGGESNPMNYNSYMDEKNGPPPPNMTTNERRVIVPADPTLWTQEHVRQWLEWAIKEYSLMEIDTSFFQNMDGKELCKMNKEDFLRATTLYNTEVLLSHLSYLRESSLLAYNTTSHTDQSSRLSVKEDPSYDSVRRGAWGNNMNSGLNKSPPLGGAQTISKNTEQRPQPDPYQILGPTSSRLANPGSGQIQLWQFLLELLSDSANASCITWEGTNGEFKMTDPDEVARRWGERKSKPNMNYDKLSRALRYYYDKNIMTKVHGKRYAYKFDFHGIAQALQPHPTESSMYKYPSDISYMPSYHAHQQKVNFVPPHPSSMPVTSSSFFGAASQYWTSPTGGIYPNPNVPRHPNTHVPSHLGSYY
In short: (§1)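 Human transcription factors were made in yeast as GST fusions, captured on glutathione beads and barcoded with DNA. With a tag-only sample included, the pool was incubated with 200 nmole of a random double-stranded 16-mer DNA library in Tris/NaCl/DTT/glycerol buffer at room temperature for 30 min, then crosslinked with 0.1% formaldehyde after washing, ligated by proximity, amplified and sequenced. For binding signal, each hexamer's read frequency for a factor is divided by its frequency for the tag-only sample.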

ELK1 = target: T2, ELK1 (Homo sapiens, UniProt P19419 1-428); conditions: protein: recombinant; tags: N-terminal GST; dsDNA, one strand shown
T2 sequence: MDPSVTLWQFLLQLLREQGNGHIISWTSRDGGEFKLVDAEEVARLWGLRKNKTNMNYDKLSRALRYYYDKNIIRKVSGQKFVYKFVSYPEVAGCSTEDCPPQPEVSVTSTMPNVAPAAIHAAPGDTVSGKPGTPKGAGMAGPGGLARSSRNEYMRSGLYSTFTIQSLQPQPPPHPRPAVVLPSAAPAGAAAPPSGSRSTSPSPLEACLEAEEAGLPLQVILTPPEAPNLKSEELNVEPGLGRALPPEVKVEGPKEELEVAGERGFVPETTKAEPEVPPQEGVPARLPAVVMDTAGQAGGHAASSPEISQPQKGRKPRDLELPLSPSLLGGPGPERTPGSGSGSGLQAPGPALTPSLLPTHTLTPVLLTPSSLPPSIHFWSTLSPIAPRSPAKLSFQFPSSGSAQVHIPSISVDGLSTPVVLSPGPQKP
In short: as §1

GABPA = target: T3, GABPA (Homo sapiens, UniProt Q06546 1-454); conditions: protein: recombinant; tags: N-terminal GST; dsDNA, one strand shown
T3 sequence: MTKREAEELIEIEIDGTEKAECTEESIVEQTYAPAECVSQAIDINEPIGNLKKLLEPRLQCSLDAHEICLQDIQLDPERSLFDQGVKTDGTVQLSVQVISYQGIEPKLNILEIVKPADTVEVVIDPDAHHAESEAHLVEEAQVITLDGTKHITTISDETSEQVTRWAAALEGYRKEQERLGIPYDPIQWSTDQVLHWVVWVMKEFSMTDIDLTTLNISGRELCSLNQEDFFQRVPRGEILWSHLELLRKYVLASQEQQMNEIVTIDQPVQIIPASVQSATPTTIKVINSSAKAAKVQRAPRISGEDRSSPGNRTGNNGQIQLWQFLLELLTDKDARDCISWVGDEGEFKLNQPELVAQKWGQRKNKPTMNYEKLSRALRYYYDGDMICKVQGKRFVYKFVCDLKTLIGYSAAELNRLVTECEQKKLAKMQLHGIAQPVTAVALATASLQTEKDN
In short: as §1

ERG = target: T4, ERG (Homo sapiens, UniProt P11308 1-479); conditions: protein: recombinant; tags: N-terminal GST; dsDNA, one strand shown
T4 sequence: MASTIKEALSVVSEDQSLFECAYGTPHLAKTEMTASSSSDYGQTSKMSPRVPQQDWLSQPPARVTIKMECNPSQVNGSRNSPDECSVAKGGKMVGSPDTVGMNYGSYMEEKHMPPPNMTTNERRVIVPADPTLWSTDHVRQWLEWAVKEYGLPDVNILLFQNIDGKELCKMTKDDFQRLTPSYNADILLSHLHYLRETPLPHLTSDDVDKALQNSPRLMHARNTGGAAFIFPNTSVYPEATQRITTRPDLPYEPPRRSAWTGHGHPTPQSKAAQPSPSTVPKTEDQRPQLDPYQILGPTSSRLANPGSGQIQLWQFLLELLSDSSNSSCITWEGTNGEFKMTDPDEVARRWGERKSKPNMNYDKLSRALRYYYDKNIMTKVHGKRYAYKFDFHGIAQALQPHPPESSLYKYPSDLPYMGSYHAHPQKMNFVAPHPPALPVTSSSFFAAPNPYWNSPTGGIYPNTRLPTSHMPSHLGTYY
In short: as §1

ELF1 = ELF1 (Homo sapiens, UniProt P32519 1-619); conditions: protein: recombinant; tags: N-terminal GST; dsDNA, one strand shown
Chain of ELF1 (P32519 whole entry): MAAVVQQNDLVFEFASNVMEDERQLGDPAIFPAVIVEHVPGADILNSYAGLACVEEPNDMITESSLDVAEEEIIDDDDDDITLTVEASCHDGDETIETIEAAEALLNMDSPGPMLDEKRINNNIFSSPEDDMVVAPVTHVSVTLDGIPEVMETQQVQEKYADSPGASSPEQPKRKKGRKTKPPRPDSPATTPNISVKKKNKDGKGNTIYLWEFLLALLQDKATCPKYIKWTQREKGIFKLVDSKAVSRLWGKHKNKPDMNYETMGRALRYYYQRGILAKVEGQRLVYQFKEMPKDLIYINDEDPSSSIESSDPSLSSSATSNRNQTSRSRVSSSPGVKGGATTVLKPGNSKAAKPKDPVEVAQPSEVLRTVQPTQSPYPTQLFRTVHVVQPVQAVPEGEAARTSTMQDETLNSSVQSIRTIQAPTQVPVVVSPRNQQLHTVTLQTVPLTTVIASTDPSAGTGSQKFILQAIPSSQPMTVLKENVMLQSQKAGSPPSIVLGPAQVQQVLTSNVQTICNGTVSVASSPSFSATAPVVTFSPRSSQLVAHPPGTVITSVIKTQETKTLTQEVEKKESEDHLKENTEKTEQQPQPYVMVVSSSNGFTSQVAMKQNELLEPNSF
In short: as §1

EHF = target: T5, EHF (Homo sapiens, UniProt Q9NZC4 1-300); conditions: protein: recombinant; tags: N-terminal GST; dsDNA, one strand shown
T5 sequence: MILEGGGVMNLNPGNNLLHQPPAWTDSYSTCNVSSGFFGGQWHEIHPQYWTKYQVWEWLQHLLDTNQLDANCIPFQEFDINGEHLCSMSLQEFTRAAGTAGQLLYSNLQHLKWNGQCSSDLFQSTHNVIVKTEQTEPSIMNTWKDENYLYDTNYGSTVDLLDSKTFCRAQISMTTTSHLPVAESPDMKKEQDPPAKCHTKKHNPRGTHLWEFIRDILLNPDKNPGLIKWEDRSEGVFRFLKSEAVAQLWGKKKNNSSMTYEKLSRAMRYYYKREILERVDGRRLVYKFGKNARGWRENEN
In short: as §1

SPI1 = SPI1 (Homo sapiens, UniProt P17947 1-270); conditions: protein: recombinant; tags: N-terminal GST; dsDNA, one strand shown
In short: as §1

SPIB = SPIB (Homo sapiens, UniProt Q01892 1-262); conditions: protein: recombinant; tags: N-terminal GST; dsDNA, one strand shown
Chain of SPIB (Q01892 whole entry): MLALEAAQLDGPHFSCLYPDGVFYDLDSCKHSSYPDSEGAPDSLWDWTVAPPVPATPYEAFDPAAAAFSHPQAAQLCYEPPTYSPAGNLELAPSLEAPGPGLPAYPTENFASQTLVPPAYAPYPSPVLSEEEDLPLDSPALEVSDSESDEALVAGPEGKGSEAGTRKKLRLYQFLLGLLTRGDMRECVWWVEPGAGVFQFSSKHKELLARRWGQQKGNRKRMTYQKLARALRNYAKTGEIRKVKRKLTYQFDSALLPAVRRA
In short: as §1

ELK3 = target: T6, ELK3 (Homo sapiens, UniProt P41970 1-407); conditions: protein: recombinant; tags: N-terminal GST; dsDNA, one strand shown
T6 sequence: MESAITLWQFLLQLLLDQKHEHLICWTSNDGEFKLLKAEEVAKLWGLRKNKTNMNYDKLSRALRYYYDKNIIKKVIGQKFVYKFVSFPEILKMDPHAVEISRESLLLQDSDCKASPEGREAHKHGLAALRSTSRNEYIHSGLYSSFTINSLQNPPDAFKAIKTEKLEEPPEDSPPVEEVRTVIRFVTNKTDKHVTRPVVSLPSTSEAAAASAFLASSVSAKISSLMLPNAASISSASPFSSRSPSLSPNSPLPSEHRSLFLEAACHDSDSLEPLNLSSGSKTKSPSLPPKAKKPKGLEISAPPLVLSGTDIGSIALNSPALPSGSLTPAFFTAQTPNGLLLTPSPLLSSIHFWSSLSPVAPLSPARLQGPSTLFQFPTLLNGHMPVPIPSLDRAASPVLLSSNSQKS
In short: as §1

FEV = target: T7, FEV (Homo sapiens, UniProt Q99581 1-238); conditions: protein: recombinant; tags: N-terminal GST; dsDNA, one strand shown
T7 sequence: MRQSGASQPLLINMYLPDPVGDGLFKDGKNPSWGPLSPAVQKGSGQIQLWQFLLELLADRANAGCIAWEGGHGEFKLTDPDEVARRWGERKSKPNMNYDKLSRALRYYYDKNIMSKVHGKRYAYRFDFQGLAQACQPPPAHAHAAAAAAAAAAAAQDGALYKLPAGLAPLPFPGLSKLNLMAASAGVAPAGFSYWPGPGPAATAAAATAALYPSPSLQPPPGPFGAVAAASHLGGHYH
In short: as §1

ETV5 = ETV5 (Homo sapiens, UniProt P41161 1-510); conditions: protein: recombinant; tags: N-terminal GST; dsDNA, one strand shown
Chain of ETV5 (P41161 whole entry): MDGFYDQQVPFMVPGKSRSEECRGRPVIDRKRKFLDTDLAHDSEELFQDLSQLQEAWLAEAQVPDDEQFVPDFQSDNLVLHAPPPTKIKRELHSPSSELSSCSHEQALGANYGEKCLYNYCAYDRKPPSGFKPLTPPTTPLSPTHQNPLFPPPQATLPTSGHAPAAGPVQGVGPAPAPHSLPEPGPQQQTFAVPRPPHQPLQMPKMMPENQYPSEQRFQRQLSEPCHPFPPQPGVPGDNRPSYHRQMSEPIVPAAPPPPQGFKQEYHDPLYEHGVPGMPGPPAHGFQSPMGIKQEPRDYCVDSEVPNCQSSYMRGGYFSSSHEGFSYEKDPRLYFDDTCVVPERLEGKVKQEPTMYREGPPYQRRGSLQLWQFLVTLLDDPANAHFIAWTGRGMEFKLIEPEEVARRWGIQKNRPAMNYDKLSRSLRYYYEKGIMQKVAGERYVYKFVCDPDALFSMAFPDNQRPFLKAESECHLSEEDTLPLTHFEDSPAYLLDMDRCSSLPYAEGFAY
In short: as §1

HSF1 = HSF1 (Homo sapiens, UniProt Q00613 1-529); conditions: protein: recombinant; tags: N-terminal GST; chain copies: 3; dsDNA, one strand shown
Chain of HSF1 (Q00613 whole entry): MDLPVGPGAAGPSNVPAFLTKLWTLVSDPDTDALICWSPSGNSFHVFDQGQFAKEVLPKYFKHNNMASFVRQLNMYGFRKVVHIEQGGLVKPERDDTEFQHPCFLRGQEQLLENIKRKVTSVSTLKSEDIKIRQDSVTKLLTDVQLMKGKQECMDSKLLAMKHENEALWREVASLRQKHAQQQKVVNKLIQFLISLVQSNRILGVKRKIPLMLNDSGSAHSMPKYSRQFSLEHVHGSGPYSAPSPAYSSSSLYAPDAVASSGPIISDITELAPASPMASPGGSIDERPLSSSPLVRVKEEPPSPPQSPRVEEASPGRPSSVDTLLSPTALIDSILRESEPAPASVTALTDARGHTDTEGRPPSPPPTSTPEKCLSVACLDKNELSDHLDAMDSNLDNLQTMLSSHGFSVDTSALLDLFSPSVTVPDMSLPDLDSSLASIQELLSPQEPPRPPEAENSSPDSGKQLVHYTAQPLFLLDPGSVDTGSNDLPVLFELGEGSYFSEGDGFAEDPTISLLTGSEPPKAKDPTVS
In short: as §1

SPIC = target: T8, SPIC (Homo sapiens, UniProt Q8N5J4 1-248); conditions: protein: recombinant; tags: N-terminal GST; dsDNA, one strand shown
T8 sequence: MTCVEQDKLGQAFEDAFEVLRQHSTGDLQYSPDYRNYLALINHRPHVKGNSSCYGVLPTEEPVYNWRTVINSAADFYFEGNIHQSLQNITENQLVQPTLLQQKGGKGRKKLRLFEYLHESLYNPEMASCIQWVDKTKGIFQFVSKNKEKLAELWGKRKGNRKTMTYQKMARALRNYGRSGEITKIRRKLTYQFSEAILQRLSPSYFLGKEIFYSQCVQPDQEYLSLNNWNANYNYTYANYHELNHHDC
In short: as §1

ELF4 = ELF4 (Homo sapiens, UniProt Q99607 1-663); conditions: protein: recombinant; tags: N-terminal GST; dsDNA, one strand shown
Chain of ELF4 (Q99607 whole entry): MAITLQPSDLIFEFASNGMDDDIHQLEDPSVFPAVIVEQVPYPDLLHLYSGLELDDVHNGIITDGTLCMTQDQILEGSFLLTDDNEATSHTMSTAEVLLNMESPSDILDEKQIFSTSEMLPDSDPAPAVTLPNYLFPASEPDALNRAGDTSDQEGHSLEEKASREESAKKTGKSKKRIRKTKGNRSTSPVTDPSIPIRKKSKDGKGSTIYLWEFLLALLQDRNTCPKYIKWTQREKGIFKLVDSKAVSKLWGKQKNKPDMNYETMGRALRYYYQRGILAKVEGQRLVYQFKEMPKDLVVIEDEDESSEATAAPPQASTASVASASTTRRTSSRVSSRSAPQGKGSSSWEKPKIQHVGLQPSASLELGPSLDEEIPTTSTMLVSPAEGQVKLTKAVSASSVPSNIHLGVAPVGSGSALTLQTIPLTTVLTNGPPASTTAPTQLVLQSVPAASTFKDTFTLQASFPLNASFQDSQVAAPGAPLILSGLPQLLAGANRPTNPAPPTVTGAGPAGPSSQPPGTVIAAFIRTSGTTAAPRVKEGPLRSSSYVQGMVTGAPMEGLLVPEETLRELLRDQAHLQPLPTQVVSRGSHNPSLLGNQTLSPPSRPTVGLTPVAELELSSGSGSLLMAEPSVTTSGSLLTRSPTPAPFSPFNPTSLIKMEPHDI
In short: as §1

ELK4 = target: T9, ELK4 (Homo sapiens, UniProt P28324-2 1-405); conditions: protein: recombinant; tags: N-terminal GST; dsDNA, one strand shown
T9 sequence: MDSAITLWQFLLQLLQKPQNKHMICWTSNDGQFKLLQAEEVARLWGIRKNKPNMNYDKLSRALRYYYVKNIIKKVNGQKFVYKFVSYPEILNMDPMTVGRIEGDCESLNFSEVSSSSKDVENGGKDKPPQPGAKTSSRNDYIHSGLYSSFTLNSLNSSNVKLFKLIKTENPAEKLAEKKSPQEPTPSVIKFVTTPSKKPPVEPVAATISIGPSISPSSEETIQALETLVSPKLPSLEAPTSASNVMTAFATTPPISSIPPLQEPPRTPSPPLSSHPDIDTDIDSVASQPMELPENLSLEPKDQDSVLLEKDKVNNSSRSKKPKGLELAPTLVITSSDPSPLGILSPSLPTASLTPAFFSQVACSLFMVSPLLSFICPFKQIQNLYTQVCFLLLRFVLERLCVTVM
In short: as §1

ETV2 = target: T10, ETV2 (Homo sapiens, UniProt O00321 1-342); conditions: protein: recombinant; tags: N-terminal GST; dsDNA, one strand shown
T10 sequence: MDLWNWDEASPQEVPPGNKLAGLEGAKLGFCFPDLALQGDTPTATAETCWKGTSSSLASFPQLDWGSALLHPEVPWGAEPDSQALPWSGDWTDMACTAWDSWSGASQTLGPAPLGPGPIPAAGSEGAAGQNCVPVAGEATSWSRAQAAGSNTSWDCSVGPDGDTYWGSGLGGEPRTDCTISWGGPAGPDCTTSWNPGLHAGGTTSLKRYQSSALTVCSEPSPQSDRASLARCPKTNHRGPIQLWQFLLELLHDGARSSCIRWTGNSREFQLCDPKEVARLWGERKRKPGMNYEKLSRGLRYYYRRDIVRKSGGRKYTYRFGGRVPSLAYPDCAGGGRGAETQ
In short: as §1

ELF3 = target: T11, ELF3 (Homo sapiens, UniProt P78545 1-371); conditions: protein: recombinant; tags: N-terminal GST; dsDNA, one strand shown
T11 sequence: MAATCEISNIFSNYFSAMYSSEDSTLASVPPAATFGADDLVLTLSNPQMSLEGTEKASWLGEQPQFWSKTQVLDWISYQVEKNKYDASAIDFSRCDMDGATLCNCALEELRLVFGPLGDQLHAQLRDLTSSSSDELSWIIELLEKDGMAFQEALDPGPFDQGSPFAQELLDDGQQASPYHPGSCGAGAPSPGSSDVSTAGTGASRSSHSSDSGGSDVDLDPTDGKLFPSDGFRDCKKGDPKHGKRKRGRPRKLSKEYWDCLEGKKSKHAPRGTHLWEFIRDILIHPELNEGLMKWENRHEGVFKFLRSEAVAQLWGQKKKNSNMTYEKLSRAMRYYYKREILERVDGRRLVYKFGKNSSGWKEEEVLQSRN
In short: as §1

CRX = CRX (Homo sapiens, UniProt O43186 1-299); conditions: protein: recombinant; tags: N-terminal GST; dsDNA, one strand shown
Chain of CRX (O43186 whole entry): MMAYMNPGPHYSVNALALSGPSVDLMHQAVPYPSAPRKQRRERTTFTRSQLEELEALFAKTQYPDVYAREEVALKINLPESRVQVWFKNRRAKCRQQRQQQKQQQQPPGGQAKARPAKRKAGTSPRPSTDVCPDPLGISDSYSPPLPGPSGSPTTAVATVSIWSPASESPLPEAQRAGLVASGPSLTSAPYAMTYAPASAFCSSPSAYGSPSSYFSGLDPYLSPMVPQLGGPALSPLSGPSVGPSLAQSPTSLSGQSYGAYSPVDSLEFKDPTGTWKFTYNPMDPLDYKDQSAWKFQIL
In short: as §1

ETV1 = ETV1 (Homo sapiens, UniProt P50549 1-477); conditions: protein: recombinant; tags: N-terminal GST; dsDNA, one strand shown
Chain of ETV1 (P50549 whole entry): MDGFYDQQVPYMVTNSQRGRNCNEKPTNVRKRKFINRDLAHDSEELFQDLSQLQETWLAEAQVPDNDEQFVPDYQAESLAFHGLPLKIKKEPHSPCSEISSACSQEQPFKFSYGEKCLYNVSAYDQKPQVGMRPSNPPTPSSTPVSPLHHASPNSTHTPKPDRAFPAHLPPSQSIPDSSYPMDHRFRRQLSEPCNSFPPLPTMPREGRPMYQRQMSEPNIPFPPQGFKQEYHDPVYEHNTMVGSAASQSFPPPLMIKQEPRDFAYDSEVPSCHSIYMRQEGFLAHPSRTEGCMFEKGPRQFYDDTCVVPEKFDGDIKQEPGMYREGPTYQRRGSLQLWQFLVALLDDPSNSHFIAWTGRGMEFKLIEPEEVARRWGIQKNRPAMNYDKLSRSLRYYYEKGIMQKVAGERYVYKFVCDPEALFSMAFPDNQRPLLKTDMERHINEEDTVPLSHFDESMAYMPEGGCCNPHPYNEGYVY
In short: as §1

What does the source list for ATTCAA?
binding signal (FLI1): 1.26 fold enrichment (6-mer frequency, TF over GST control); binding signal (ELK1): 1.34 fold enrichment (6-mer frequency, TF over GST control); binding signal (GABPA): 1.4 fold enrichment (6-mer frequency, TF over GST control); binding signal (ERG): 1.36 fold enrichment (6-mer frequency, TF over GST control); binding signal (ELF1): 1.39 fold enrichment (6-mer frequency, TF over GST control); binding signal (EHF): 1.41 fold enrichment (6-mer frequency, TF over GST control); binding signal (SPI1): 1.31 fold enrichment (6-mer frequency, TF over GST control); binding signal (SPIB): 1.34 fold enrichment (6-mer frequency, TF over GST control); binding signal (ELK3): 1.39 fold enrichment (6-mer frequency, TF over GST control); binding signal (FEV): 1.27 fold enrichment (6-mer frequency, TF over GST control); binding signal (ETV5): 1.32 fold enrichment (6-mer frequency, TF over GST control); binding signal (HSF1): 1.32 fold enrichment (6-mer frequency, TF over GST control); binding signal (SPIC): 1.32 fold enrichment (6-mer frequency, TF over GST control); binding signal (ELF4): 1.34 fold enrichment (6-mer frequency, TF over GST control); binding signal (ELK4): 1.39 fold enrichment (6-mer frequency, TF over GST control); binding signal (ETV2): 1.38 fold enrichment (6-mer frequency, TF over GST control); binding signal (ELF3): 1.38 fold enrichment (6-mer frequency, TF over GST control); binding signal (CRX): 1.36 fold enrichment (6-mer frequency, TF over GST control); binding signal (ETV1): 1.32 fold enrichment (6-mer frequency, TF over GST control)

Source: publication PMC7862700, “An all-to-all approach to the identification of sequence-specific readers for epigenetic DNA modifications on cytosine”
